Assay outcomes from PubChem.
Hits are enriched below; roughly 3.4% of the tested compounds scored in any of these assays.
SMARCA2 activ: SMARCA2 function activation, primary screen; MG213 cells, MMTV-luciferase reporter, dexamethasone, overnight; activation, % at 9.1 µM; actives 1% (n = 370,000); AID 652017; in the data active = activation above about 7.8%;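 note: 0% = vehicle wells and 100% = reference activator wells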
FXN GAA850 act: frataxin GAA850 promoter activation. HEK293 lucGAA850 FXN promoter luciferase reporter, 24 h; percent of 10 µM SAHA response. activation, % at 6 µM. actives 0.56% (n = 360,000). AID 540364;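 active = activation above the average of all compounds screened plus 3 SD, cutoff fixed separately per campaign, cut at about 7.5% in these data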;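 note: 0% = DMSO wells and 100% = 10 µM SAHA wells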
HSP90 inh: blocks HSP90-mediated luciferase refolding in reticulocyte lysate. actives 0.91% (n = 290,000). inhibition, % at 5.6 µM. Rabbit reticulocyte lysate, luciferase refolding luminescence, 3 h;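 active = inhibition above the screen-wide mean plus 3 SD, computed separately per campaign, cut at about 16% in these data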;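 note: 0% = DMSO wells and 100% = 60 µM geldanamycin wells; inhibitors lower the luminescence because luciferase stays unfolded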
AI-2 QS mod: modulators of Vibrio harveyi AI-2 quorum sensing system; Vibrio harveyi JMH597 AI-2 luminescence/OD600 ratio, 9 h; stronger effect = lower value; strain lacks LuxN and CqsS sensors; 0 = neutral-control median; activity change, % at 7.5 µM; actives 0.4% (n = 300,000); AID 2094; in the data active = activity change below about -75%, passing the limit was not always enough; inconclusive = no clear call, values can overlap the other calls;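 note: luminescence divided by OD600 gain over 9 h not by final OD600 alone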
HSF1 inhib: HSF1 inhibition. NIH3T3-HGL HSE-luciferase, MG132-induced, luminescence 8 h; stronger effect = lower value. activity change, negative = inhibition, % at 7.5 µM (by protocol). actives 0.77% (n = 300,000);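 active = more than half of replicate wells show activity change below -50%, luminescence cut by over half; inconclusive = some wells, but at most half, below -50%; inactive = no replicate well below -50%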;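 note: luciferase reports HSF-1 transcriptional activity via heat shock element; 0% = median of DMSO wells and -100% = zero luminescence signal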
PG9 Ab binder: PG9 antibody binding by small molecule | TR-FRET gp120-PG9 antibody binding | inhibition, % at 6.7 µM | actives 0.43% (n = 360,000); in the data active = inhibition above about 8.5%
HSP90 confirm: confirmation of HSP90 inhibitors; shares compounds with HSP90 inh; rabbit reticulocyte lysate, luciferase refolding luminescence, 3 h; inhibition, % at 5.9 µM; actives 64% (n = 2,300); AID 1846; in the data active = inhibition above about 18%;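 note: 0% = vehicle wells and 100% = reference inhibitor wells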
FLuc counter: counter-screen for HSP90 inhibitors: inhibitors of firefly luciferase | shares compounds with HSP90 inh | purified native firefly luciferase, luminescence | inhibition, % at 5.9 µM | actives 48% (n = 2,300);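 active = inhibition above the mean inhibition of all tested sample wells plus 3 SD, cut at about 10% in these data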;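 note: 0% = DMSO with luciferase and 100% = wells lacking luciferase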
Target sequence (P08659 whole entry, looked up): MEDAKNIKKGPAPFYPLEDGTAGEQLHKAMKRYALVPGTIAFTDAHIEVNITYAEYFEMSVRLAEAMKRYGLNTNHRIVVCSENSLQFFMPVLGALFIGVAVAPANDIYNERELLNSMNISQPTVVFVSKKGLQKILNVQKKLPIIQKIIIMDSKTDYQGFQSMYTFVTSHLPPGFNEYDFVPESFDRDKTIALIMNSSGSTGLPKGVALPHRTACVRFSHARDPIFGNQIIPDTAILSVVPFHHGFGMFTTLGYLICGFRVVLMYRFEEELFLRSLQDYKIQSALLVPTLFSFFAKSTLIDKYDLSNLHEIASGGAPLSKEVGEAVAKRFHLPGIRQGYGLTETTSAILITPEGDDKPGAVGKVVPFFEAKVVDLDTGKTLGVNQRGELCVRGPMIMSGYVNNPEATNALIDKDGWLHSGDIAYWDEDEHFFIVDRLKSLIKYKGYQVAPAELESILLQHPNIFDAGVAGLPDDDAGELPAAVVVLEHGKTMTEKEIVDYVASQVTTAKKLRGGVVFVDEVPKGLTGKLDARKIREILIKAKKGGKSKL
* marks the source's active call; other numbers are inactive results; ? = inconclusive; . = not tested or not shown.

SMILES	SMARCA2 activ	FXN GAA850 act	HSP90 inh	AI-2 QS mod	HSF1 inhib	PG9 Ab binder	HSP90 confirm	FLuc counter
CCCCc1c(-c2ccccc2OC)ncn1Cc1ccccc1C	-7.1	.	.	.	.	0.6	.	.
CCN(CC)CCOc1ccc(Br)cc1	-1.3	3.0	-0.6	15.7	-6.6	-1.0	.	.
Cc1nc(Nc2nc3ccccc3o2)nc2c1CCC2	0.3	-4.4	17.2*	16.4	5.0	-2.5	50.1*	43.3*
CCOC(=O)C1=C(C(=O)OCC)C2N(Cc3ccccc3)c3ccccc3[C@@]23C[C@@H](C(=O)OC)N(S(=O)(=O)c2ccc(C(F)(F)F)cc2)C3=N1 (stereo partly drawn)	5.4	.	.	.	.	-1.6	.	.
C(#Cc1ccccc1)CN1CCCCC1	-1.2	1.5	1.4	14.8	0.7	1.3	.	.
COc1ccc(C(=O)N2CCOCC2)cc1S(=O)(=O)N1CCCc2ccccc21	0.1	0.5	20.1*	22.2	-3.5	-1.3	0.8	-6.1
CN(C(=O)CCNC(=O)Cn1cnc2ccccc2c1=O)c1ccc(F)cc1	-1.6	-0.2	-3.0	8.9	-5.2	-1.1	.	.
S=C(N/N=C1\CCc2ccccc21)NC1CCCCC1	-1.0	-3.6	25.7*	24.3	-55.1*	0.2	34.0*	0.1
CC(=O)c1c(C)[nH]c(C(=O)Nc2nc(C)cs2)c1C	-2.1	-7.2	51.2*	11.8	21.2	6.7	77.1*	66.1*
CC1(C)C2([N+](=O)[O-])CN3CC1([N+](=O)[O-])CN(C2)C3c1ccccc1 (stereo not drawn)	-2.0	-0.1	2.2	20.6	1.5	-0.7	.	.
O=C(O)c1ccc(S(=O)(=O)/N=C2\C=C(Nc3ccccc3F)C(=O)c3ccccc32)cc1	-7.5	-5.5	92.3*	44.7	51.2	-3.0	93.9*	-14.6
Cc1ccc(C(=O)NCCSC(C)(C)C)cc1	5.6	-1.1	19.2*	18.3	22.6	-0.4	30.8*	24.5*
CC(C)(C)c1ccc(C(=O)O/N=C(\N)c2ccccn2)cc1	-9.7	-13.8	73.3*	-44.8	-89.0*	1.7	64.5*	82.8*
COc1ccc(OC)c(S(=O)(=O)N(CCc2ccc(OC)c(OC)c2)Cc2cccs2)c1	-3.9	.	.	.	.	.	.	.
N/C(=N\OC(=O)c1cccc(F)c1)c1ccccn1	5.2	-3.0	31.0*	20.7	-13.4	0.6	16.1*	68.4*
CCOc1ccc(N=C(NN)c2ccc3ccccc3n2)cc1	-5.2	-10.1	27.9*	17.3	-81.6*	-0.4	12.4	-4.1
Cc1cccc(CN2[C@@H](C)[C@H](c3ccccc3)Oc3cc(Br)ccc3S2(=O)=O)c1	1.8	.	.	.	.	0.5	.	.
Cc1cc(C2=NNC(=NC3CC3)SC2)c(C)n1-c1ccccc1F	-8.0	-16.1	36.0*	22.8	-67.8*	2.0	85.2*	76.0*
C=CCNC(=O)c1ccc2nc(Cc3ccc(OC)cc3)oc2c1	7.3	5.6	6.1	9.1	62.9	-3.2	.	.
COc1cc(-c2cnc3c(NC=O)cc(-c4ccc(S(C)(=O)=O)cc4)cn23)cc(OC)c1OC	-3.7	0.5	.	.	.	0.1	.	.
Cc1ccccc1-c1nc(-c2ccccn2)no1	0.8	-5.2	46.3*	9.9	?	-0.5	85.7*	81.9*
COC(=O)C1=C(C)N(Cc2ccc(Br)cc2)C(=S)NC1c1cccc(OC)c1 (stereo not drawn)	-3.3	.	.	.	.	1.3	.	.
CN1CCN(C(=O)c2cc3cc(Cl)ccc3[nH]2)CC1	1.4	1.6	6.6	-31.4	-3.4	0.4	.	.
COc1cc(NCCCCCCCN)c2ncccc2c1	.	0.2	80.5*	18.4	9.6	.	6.9	-2.1
COc1ccc(C2(CNC(=O)c3ccc(OC)c([N+](=O)[O-])c3)CCCCC2)cc1OC	-1.5	-2.1	-1.9	17.1	12.9	0.2	.	.
SMILES	SMARCA2 activ	FXN GAA850 act	HSP90 inh	AI-2 QS mod	HSF1 inhib	PG9 Ab binder	HSP90 confirm	FLuc counter
Cn1cccc1-c1cc(C(=O)N/N=C/c2ccc(Cl)cc2)[nH]n1	-1.8	2.9	19.1*	.	-4.5	-1.9	2.4	-5.1
Brc1ccc(-c2nc(-c3ccccn3)no2)o1	0.2	-4.4	44.5*	0.7	-3.7	-0.2	60.0*	55.1*
Cc1ccc(C(=O)NCCc2cccs2)cc1	-2.0	-4.3	54.8*	30.0	-23.4	-2.5	74.2*	62.1*
COc1ccc(NC(=O)c2ccc(COCC(F)(F)C(F)F)cc2)cc1	0.8	2.5	18.9*	0.3	-4.2	-1.6	-2.6	-7.6
O=S1(=O)N[C@@H](Cc2ccccc2)COc2cccc(NCCCN3CCOCC3)c21	-4.0	.	.	.	.	-1.0	.	.
CC1CCC/C(=N/Nc2nc3ccccc3s2)C1 (stereo not drawn)	-3.0	3.4	46.8*	19.6	-21.9	-5.0	25.0*	12.4*
CC(C)(C)n1nc(C2CC2)c(Br)c1NC(=O)c1ccccc1Cl	-4.0	.	.	.	.	-2.1	.	.
O=C(Nc1ccccc1N1CCCC1)c1ccc([N+](=O)[O-])o1	1.3	1.2	-0.6	82.7	18.9	-1.9	.	.
CC(C)c1ccc(/C=N/Nc2ccc(C(=O)O)cc2)cc1	-3.8	-5.5	61.3*	-11.6	-90.0*	-5.9	89.6*	84.9*
N/C(=N\OC(=O)c1ccc(Br)o1)c1ccccn1	3.8	3.6	23.2*	31.0	16.2	-0.7	-0.3	43.7*
Cc1nc(NC(=O)c2cc3ccccc3o2)sc1C	3.3	-0.2	39.9*	9.9	11.8	-1.8	53.6*	47.3*
Cc1cc2c(cc1C)-c1nnnn1C(N1CCC(Cc3ccccc3)CC1)C(=O)N2 (stereo not drawn)	-0.1	.	.	.	.	-1.1	.	.
COc1ccc(-c2nsc3c(N4CCCCC4)ncnc23)cc1	-5.5	-12.5	61.4*	0.1	-80.1*	2.6	82.0*	62.6*
COc1cc(C(=O)O/N=C(\N)c2ccccn2)cc(OC)c1OC	-0.4	-0.2	-1.9	9.8	13.2	-1.5	.	.
CCOc1ccc(N)c(SSc2cc(OCC)ccc2N)c1	2.4	3.6	30.0*	9.8	-10.4	0.1	40.8*	9.6*
CCOCCCNC(=O)c1ccc(NC(=O)C2CCCO2)cc1 (stereo not drawn)	-0.4	-0.7	29.9*	-8.6	4.2	0.4	2.7	-0.5
O=C(NCCc1c[nH]c2ccccc12)OCc1cn(-c2ccc(F)cc2F)nn1	-0.4	.	.	.	.	.	.	.
CCOC(=O)c1sc2nc3c(cc2c1N)COC(C(C)C)C3 (stereo not drawn)	1.1	-2.4	24.7*	26.2	-59.5*	-0.1	44.3*	41.1*
C=CCn1c(=N)n(CC(=O)c2cccc([N+](=O)[O-])c2)c2ccccc21	-3.3	2.6	-1.3	-7.8	-5.6	-0.3	.	.
